According to publication PMC12431657, “Discovery and mechanistic insights of dibenzoylmethane as a broad spectrum inhibitor of coronavirus” (PLOS Pathogens, 2025):
Like-named read-outs stand apart in the source and are kept apart here. Screen size: about 3,300 compounds; about 95 (3%) showed an effect of 50% or more. For the sample, strong results were picked, then their nearest neighbours and some compounds at random.

Tested on: HCoV-229E
Parameters: species or system Huh-7; HTS, protection from HCoV-229E induced cell death, luminescent cell viability (CellCounting-Lite 2.0), inhibition rate
Settings: 24 h post infection, 1 h compound pre-incubation, 10 µM, inhibitor

Row | Structure (SMILES) | 229E Inhibition rate [%] | 229E Inhibition rate (229E Inhibition rate, 24 h) [%]
1 | COc1cc(O)c(CC=C(C)C)c2c1C(=O)CC(c1ccc(O)cc1)O2 (stereo not drawn) [Isoxanthohumol] | 23.6 | 
2 | CCC1(c2ccc(O)cc2)NC(=O)N(C)C1=O (stereo not drawn) [4-Hydroxymephenytoin] | 55.5 | 
3 | C=C(C)[C@H](CC=C(C)C)Cc1c(O)cc(OC)c2c1O[C@H](c1ccc(O)cc1O)[C@@H](O)C2=O [Kushenol I] | 6.5 | 
4 | COc1cc(CNC(=O)CCCCCCCC(C)C)ccc1O [Homodihydrocapsaicin I] | 33 | 
5 | O=c1c(O[C@@H]2OC[C@@H](O)[C@H](O)[C@H]2O)c(-c2ccc(O)c(O)c2)oc2cc(O)cc(O)c12 [Reynoutrin] | 19.1 | 
6 | CCCCCCCCCCCCCCCCCC(=O)OC [Methyl stearate] | 17.9 | 
7 | OCc1ccccc1O [Salicyl alcohol] | 51.5 | 
8 | COc1c2ccoc2c(O)c2oc(=O)ccc12 [8-Hydroxybergapten] | 7.9 | 
9 | c1cc2c(cc1[C@H]1OC[C@@H]3[C@H]1CO[C@H]3c1ccc3c(c1)OCO3)OCO2 [(-)-Asarinin] | 9.2 | 
10 | Cc1cc(O)c2c(c1)C(=O)c1cccc(O[C@@H]3O[C@H](CO)[C@@H](O)[C@H](O)[C@H]3O)c1C2=O [Chrysophanol 8-O-glucoside] | 8.4 | 
11 | CC1(C)Oc2cc3oc(=O)ccc3cc2C[C@@H]1O [Decursinol] | 0 | 
12 | O=C(OCc1ccccc1)c1ccccc1 [Benzyl benzoate] | 12.5 | 
13 | C[C@H]1CC[C@@]2(OC1)O[C@H]1C[C@H]3[C@@H]4CC=C5C[C@@H](O[C@@H]6O[C@H](CO)[C@@H](O)[C@H](O[C@@H]7OC[C@@H](O)[C@H](O)[C@H]7O)[C@H]6O[C@@H]6O[C@@H](C)[C@H](O)[C@@H](O)[C@H]6O)CC[C@]5(C)[C@H]4CC[C@]3(C)[C@H]1[C@@H]2C [Liriope muscari baily saponins C] | 31 | 
14 | c1c2c(cc3c1OCO3)-c1cc3ccc4c(c3c[n+]1CC2)OCO4 [Coptisine (chloride)] |  | 32
15 | CCCCCC1C(=O)CCC1CC(=O)OC (stereo not drawn) [Methyl dihydrojasmonate] | 54.7 | 
16 | COc1ccc2c3c1O[C@H]1C[C@@H](O)CC[C@]31CCN(C)C2 [Lycoramine] | 33.8 | 
17 | COc1cc([C@@H]2c3cc4c(cc3[C@@H]3OC[C@H]2[C@@H]3CO)OCO4)cc(OC)c1OC [Neoanhydropodophyllol] | 9.1 | 
18 | C=C1C(=O)[C@@]23[C@H](O)C[C@@H]4C(C)(C)CC[C@H](O)[C@@]4(CO)[C@@H]2CC[C@@H]1[C@H]3O [Kamebakaurin] | 0 | 
